# Laboratory results: PubChem BioAssay AID463173 (ICCB-Longwood Screening Facility, Harvard Medical School, 2010)
# Out of some 52,000 compounds screened, about 1,700 (3.3%) were called active. The sample as a whole holds a higher share of actives than the screen did. A number with no mark means an inactive call. Rule as the data show it: active = survival mostly below about 52% (no sharp cut-off); inactive = mostly above about 56%.
# System: Wild type
# Assay: S. aureus survival, RN4220 and DeltatarO strains – OD600, teichoic acid synthesis inhibitors, primary screen (AID 463173)
# Settings: S. aureus RN4220 wild type/DeltatarO growth, OD600, 18 h, active compounds read low, screened at 18.75 µg/mL (by protocol)
row,Compound,survival
1,CCOc1ccc(C(=O)Nc2cccc(C(=O)OCc3cc(=O)n4cc(C)sc4n3)c2)cc1,81%
2,COc1ccc(OCCn2c(C(C)Oc3ccccc3)nc3ccccc32)cc1 (configuration not stated),72%
3,O=C(O)c1cnc2ccccn2c1=O,109%
4,Cc1ccc(NC(=O)Cn2c(=O)n(Cc3nc(C)no3)c(=O)c3cc4c(cc32)OCO4)cc1,90%
5,CCCCCC(=O)N1c2ccccc2C(C)(c2ccccc2)CC1(C)C (configuration not stated),-2% (active)
6,O=S(=O)(NCc1nc2cccnc2n1Cc1ccccc1Cl)c1ccc(F)c(Cl)c1,76%
7,Cc1oc(-c2ccc(C(=O)Nc3cccc(C(F)(F)F)c3)cc2)nc1CSc1ccccc1,57%
8,CCn1cc(S(=O)(=O)c2cc(C)cc(C)c2)c(=O)c2cc(F)c(N3CCCC3)cc21,129%
9,COc1ccc(Cn2c(SCc3ccc(C(=O)NCCc4ccccc4)cc3)nc3cccnc32)cc1,77%
10,CC(C)N(C(=O)Cn1cc(SCC(=O)Nc2ccccc2C(F)(F)F)c2ccccc21)C(C)C,105%
11,CCCCCn1c(-c2cccc(C)c2)nc2ccccc21,11% (active)
12,CCOC(=O)c1c(NC(=O)CCCOc2ccc(C(C)(C)C)cc2)sc2c1CCCC2,9% (active)
13,COc1ccc(C2=NS(=O)(=O)N(C)C(C(=O)Nc3ccc(OC(F)(F)F)cc3)=C2)cc1,55%
14,COc1ccccc1Nc1ncnc2c1nc1n2CCCCC1,133%
15,COc1ccc2nc3oc(C(=O)NCc4ccccc4OC)cc3cc2c1,88%
16,Cc1cccc(S(=O)(=O)c2cn(Cc3ccc(F)cc3)c3cc(N4CCCCC4)c(F)cc3c2=O)c1,-4% (active)
17,COc1ccc(OCCn2cnc3ccccc32)cc1,107%
18,Nc1cc(=O)[nH]c2n[nH]c(=S)n12,111%
19,CC(C)CC(=O)NCC(c1ccc2c(c1)OCO2)N1CCN(c2ccccc2F)CC1 (configuration not stated),76%
20,CCCCCOc1ccccc1CN1C(=O)C(=O)c2cc(C)ccc21,105%
21,CCCn1c(NCc2ccccc2C)nc2ccccc21,95%
22,CC(C)c1ccc(C(=O)CC2(O)C(=O)N(CCc3ccccc3)c3ccc(Cl)cc32)cc1 (configuration not stated),33%
23,Cc1noc(C)c1S(=O)(=O)NCCc1csc2nc(-c3ccc(Cl)cc3)nn12,72%

row,Compound,survival
1,CCc1c(C)nc2nc(-c3ccccc3)nn2c1NCc1ccc(C)cc1,-1% (active)
2,CC1CCN(C(=O)C(C)Sc2nc(-c3ccccc3)cc(C(F)(F)F)n2)CC1 (configuration not stated),-7% (active)
3,Cc1ccc(Cl)cc1N1CCN(C(=O)c2cc3c(=O)oc4ccccc4c3s2)CC1,71%
4,COc1ccccc1C(=O)Nc1ccccc1C(=O)OCc1cc(=O)n2c(C)csc2n1,131%
5,CCc1nc2c(cnn2-c2ccccc2)c(=O)n1-c1ccc(Br)cc1,108%
6,Cc1cc2c(cc1S(=O)(=O)NCc1ccc(F)cc1)n(C)c(=O)c(=O)n2C,85%
7,CCCCOc1cccc(C2c3c(oc4ccccc4c3=O)C(=O)N2c2ccccn2)c1 (configuration not stated),68%
8,CC1CCN(C(=O)Cn2cc(SCC(=O)Nc3ccccc3C(F)(F)F)c3ccccc32)CC1,105%
9,CCNC(=O)C1CCN(Cc2cc3ccccc3n2Cc2ccc(C)cc2)CC1,85%
10,CCCCN(CC)C(=O)CSc1nc2n[nH]c(C)c2c(=N)n1-c1cccc(C)c1,78%
11,Cc1c(-c2cccc(NC(=O)C(C)(C)C)c2)nc2ncccn12,71%
12,Cc1nn(C(=O)c2ccccc2)c(C)c1Sc1ccc(Cl)cc1,6% (active)
13,CC(C)C(=O)N1CCN(c2ccc(NC(=O)c3ccccc3)cc2)CC1,95%
14,CCN(CC)CCCNC(=O)c1ccc2c(c1)N(Cc1c(F)cccc1Cl)C(=O)c1ccccc1S2,139%
15,CCOC(=O)c1cc(S(=O)(=O)Nc2cc(C)c(Cl)cc2OC)[nH]n1,98%
16,COc1ccc(-c2c[n+](=O)c3c(n2[O-])CCC3)cc1,103%
17,Cc1nnc(SCc2nc(-c3ccc(Cl)cc3)no2)n1-c1ccc(F)cc1,100%
18,Cc1cc(C)cc(OC(=O)c2cc(-c3ccc4c(c3)OCCO4)on2)c1,-7% (active)
19,Cc1ccc2cccc(NC(=O)COc3ccccc3Cl)c2n1,134%
20,Cc1nn(-c2ccccc2)c2sc(C(=O)Nc3cccc(Cl)c3)cc12,5% (active)
21,CC(C)(C)c1ccc(C(=O)Nc2c(C(=O)c3ccc(F)cc3)oc3ccccc23)cc1,73%
22,Cc1ccc(-n2ncc3c(NCCC4=CCCCC4)ncnc32)cc1C,131%
23,Cc1ccc(CCNC(=O)c2cc3c(s2)-c2c(C)cccc2OC3)cc1,88%

row,Compound,survival
1,Cc1ccc(Cl)cc1N1CCN(CCNC(=O)Nc2ccccc2Cl)CC1,98%
2,Cc1ccc(OCC(=O)Nc2nnc(SCc3cc(=O)n4cc(C)ccc4n3)s2)cc1,1% (active)
3,Cc1ccc(S(=O)(=O)C(CNC(=O)c2ccc(F)c(F)c2)c2ccco2)cc1 (configuration not stated),-6% (active)
4,CCOC(=O)c1c(C)oc2c1c(O)c(N=O)c1ccccc12,7% (active)
5,CN(C)c1ccc(CNC(=O)CCC(=O)N2Cc3ccccc3Oc3ncccc32)cc1,77%
6,CCOc1ccc(-c2cnc(NCc3ccc(OC)cc3OC)n2C)cc1,68%
7,Cc1ccc(CNC(=O)CCCc2nnc3n(C)c(=O)c4sccc4n23)cc1,92%
8,CC(C)N1CCc2nc(SCC(=O)Nc3cccc(F)c3)[nH]c(=O)c2C1,83%
9,COc1ccc(CNC(=O)CCS(=O)(=O)c2ccc3c(c2)CC(C)N3C(=O)C2CC2)cc1 (configuration not stated),76%
10,COc1ccc(Cl)cc1N=C1NC(=O)CC(C(=O)Nc2ccccc2C(F)(F)F)S1 (configuration not stated),71%
11,COC(=O)c1c(NC(=O)C(C)Oc2ccc(Cl)c(C)c2)sc(C)c1C (configuration not stated),10% (active)
12,CC(Nc1ccc(-c2nc(-c3ccncc3)no2)cc1[N+](=O)[O-])c1ccccc1 (configuration not stated),87%
13,O=C(CCn1ccc2cc(S(=O)(=O)N3CCCC3)ccc21)NCc1cccc(Cl)c1,-1% (active)
14,CCc1nc2c(cnn2-c2ccc(C)cc2)c(=O)n1-c1ccc(C)cc1,18% (active)
15,Cc1ccc(C)c(Nc2cc(C(=O)NCCCN(C)C3CCCCC3)c3ccccc3n2)c1,99%
16,COc1cccc(-c2nc(CS(=O)(=O)CC(=O)N3CCN(c4ccccc4)CC3)c(C)o2)c1,94%
17,CN1CCc2c(sc3c2C(=O)NC(c2ccc(OC(=O)c4ccc(Cl)cc4)cc2)N3)C1 (configuration not stated),75%
18,COCCCNC(=O)c1cc(-c2cccnc2)nc2ccccc12,118%
19,Cc1ccc(CNC(=O)c2cc(-c3ccc(C)cc3)nc3n[nH]c(-c4cccc([N+](=O)[O-])c4)c23)cc1,74%
20,COc1ccc(C(=O)NCc2nc(-c3cccc(C)c3)no2)cc1OC,113%
21,CCc1ccc(-c2cc(C)no2)cc1S(=O)(=O)Nc1ccc(Cl)cc1,74%
22,CCCCCn1c(=O)[nH]c2cc(C(=O)NCc3ccccc3)ccc2c1=O,83%
23,Cc1ccc(NC(=O)N(Cc2c[nH]c3ccccc23)C2CCCCCC2)cc1C,54%

row,Compound,survival
1,COc1ccc2c(c1)c1c(c(=O)n(CCc3ccccc3)c(=O)n1Cc1ccccc1)n2C,57%
2,Cc1ccc(-c2nc3ccccn3c2Nc2ccccc2C)s1,11% (active)
3,COc1ccc(-c2nn3c(-c4ccc(C)cc4)nnc3c3ccccc23)cc1,70%
4,COc1ccc(Cl)cc1NC(=O)Cn1nnc(C(=O)NCc2ccc3c(c2)OCO3)c1N,81%
5,CCC(CC)C(=O)Nc1cc(-c2cn3cccnc3n2)ccc1OC,117%
6,CCOc1ccc(C(=O)NCc2ccc3c(c2)CCN3C(=O)c2ccccc2)cc1,-4% (active)
7,O=C(NCCc1ccc(Cl)cc1)c1ccc2nc(CCc3ccccc3)oc2c1,59%
8,CCCOc1ccc(C2C(=O)N(C3CCCCC3)CC(=O)N2C2CCCCC2)cc1OC (configuration not stated),77%
9,CCOc1ccccc1C(=O)Nc1cccc2ccc(C)nc12,49%
10,COc1ccc(-c2nc3ccccc3o2)cc1NC(=O)c1ccc(OCC(C)C)cc1,55%
11,Cc1ccc2c(=O)cc(C(=O)Nc3nc4ccc(Cl)cc4s3)oc2c1,65%
12,CC(=O)N1c2c(cc(Br)cc2S(=O)(=O)NCc2ccccc2Cl)CC1C (configuration not stated),73%
13,Cc1nn(CCC(=O)Nc2cccc(C#N)c2)c(C)c1S(=O)(=O)N1CCC(C)CC1,69%
14,Cc1cc(SCC(=O)Nc2nsc(-c3ccc(C(C)(C)C)cc3)n2)nc2ccccc12,7% (active)
15,CCOC(=O)c1cnc2c(Cl)cc(Cl)cc2c1Nc1cc(C(=O)O)ccc1C,61%
16,CCOC(=O)c1cc(C)n(CC2CCC(C(=O)Nc3cccc(C(C)=O)c3)CC2)c1C (configuration not stated),79%
17,CC(NC(=O)C(=O)Nc1c2c(nn1-c1ccccc1)CSC2)c1ccccc1 (configuration not stated),55%
18,C=CCN(CC=C)C(=O)C1CCN(Cc2cc(Br)c(O)c(OC)c2)CC1,98%
19,CCCS(=O)(=O)Nc1cccc(-c2cn3ccsc3n2)c1,159%
20,CCN(c1ccc(OC)cc1)S(=O)(=O)c1ccc2[nH]c(=O)ccc2c1,72%
21,COc1ccc(CNC(=O)c2cnn(-c3ccc(F)cc3)c2-n2cccc2)cc1,113%
22,CCCCC1CCC(C(=O)N2CC(=O)Nc3ccc(F)cc3C2c2ccc(F)cc2)CC1 (configuration not stated),77%
23,COc1ccc(C(=O)N2CCC(c3ccncc3)CC2)cc1OC,-6% (active)
